MARV entry inh: qHTS for Inhibitors of binding or entry into cells for Marburg Virus; Marburg virus pseudotype entry/binding inhibition, cell-based; Potency, µM (top dose mostly 49.2 µM), inactives show at the highest dose activity change, negative = inhibition, actives largely listed as inhibitors; actives 6.5% (n = 18,000); AID 720532, 2013
LASV entry inh: qHTS for Inhibitors of binding or entry into cells for Lassa Virus | Potency, µM (titrated, usually from 49.2 µM), for the others: top-dose activity change, negative = inhibition, hits mostly inhibitors | Lassa virus pseudotyped entry inhibition, cell-based qHTS | actives 4.1% (n = 18,000) | AID 720533, 2013
Active calls of the source: *; ? = inconclusive; . = no result shown; ! = not confirmed by another sample; [ ] = another dose, or the depositor's remark. Most compounds without a hit are left out; they make up all but 8.6% or so of the library. Calls follow the shape of the full dose curve; tested in HEK293 cells. % is scaled to controls: 0 for no effect and ±100 for the full control effect; potency is read from the fitted curve at half-maximal effect.

SMILES	MARV entry inh	LASV entry inh
CN(CCO)C(=O)c1cn(C2CCN(Cc3ccc4ccccc4c3)CC2)nn1	-28.8%	-3.7%
COc1cccc(O)c1O	12.6µM*	?
CCCCOc1cc(CC2CNC(=O)N2)ccc1OC (centres undefined)	0.8%	-5.2%
Cc1cc(OI)c(C(C)C)cc1-c1cc(C(C)C)c(OI)cc1C	20.3%	-3.1%
C=CCOC(=O)N[C@H](/C(C(=O)OC)=C(\C)NCc1ccccc1)c1cccc(F)c1	-10.6%	4.8%
COc1ccc(COC(=O)NN=C2C[C@@H](O)[C@@H](O)[C@@H]3[C@H]4C(=O)N(C[C@@H]5CCCO5)C(=O)[C@@H]4CC[C@H]23)cc1	?	0.596µM*
FC(F)(F)c1ccc(-c2noc(-c3ccccc3)c2I)cc1	3.4%	4.1%
Oc1cc(Cl)c(Cl)cc1Cl	-4.7%	-13.4%
CCC(=O)O[C@@](Cc1ccccc1)(c1ccccc1)[C@@H](C)CN(C)C	5.6%[17.8 µM]	-0.8%[17.8 µM]
COC(=O)CC=C[C@@H](C)[C@H](OC)c1ccccc1Br	0.596µM*!	?
Cc1cccc(CNC(=O)c2cnn(-c3ncc4c(n3)-c3ccccc3CC4)c2C2CC2)n1	-2.5%	6.2%
CN(C)C(=O)c1ccc(-c2cncnc2NCc2cccs2)cc1	-11.5%	1.7%
COc1cc(-c2cnc3ccccc3c2)cc2c1OCCN(C(=O)CCn1nc(C)cc1C)C2	8.3%	-7.1%
COC1C(O)CC(=O)OC(C)C/C=C/C=C/[C@@H](OC2CCC(N(C)C)C(C)O2)C(C)C[C@@H](CC=O)[C@@H]1O[C@H]1OC(C)[C@H](O[C@@H]2C[C@@](C)(O)C(O)C(C)O2)C(N(C)C)C1O (some centres undefined)	6.31µM*	-19.9%
CN1CCOC(c2ccccc2)c2ccccc2C1 (centres undefined)	11.2µM*!	?
COc1cc(C(C)=O)ccc1OCCCN1CCC(c2noc3cc(F)ccc23)CC1	6.31µM*	-13.4%
CO[C@]1(C)C[C@H]2O[C@]1(C)n1c3ccccc3c3c4c(c5c6ccccc6n2c5c31)C(=O)N(C)C4	-0.3%	-4.9%
O=C(/C=C\c1ccc(O)c(O)c1)O[C@@H](Cc1ccc(O)c(O)c1)C(=O)O	?	-16.4%
O=S(=O)(O)c1ccc(Nc2ncnc3c2ncn3[C@@H]2O[C@H](CO)[C@@H](O)[C@H]2O)cc1	16.9%	-12.6%
CC1(C)N=C(N)N=C(N)N1c1ccc(Cl)cc1	7.08µM*	11.2µM*
CN1C[C@H](C(=O)N[C@]2(C)O[C@]3(O)[C@H]4CCCN4C(=O)[C@H](Cc4ccccc4)N3C2=O)C[C@H]2c3cccc4[nH]cc(c34)C[C@@H]21	?	1.8%[17.8 µM]
COC(=O)C1=C(C)NC(C)=C(C(=O)NCCCN2CCC(c3ccccc3)(c3ccccc3)CC2)C1c1ccc([N+](=O)[O-])cc1 (centres undefined)	3.16µM*	?
Clc1ccccc1CNCC1CCC(CNCc2ccccc2Cl)CC1 (centres undefined)	6.31µM*	20µM*
CCCOC(=O)c1cc(O)c(O)c(O)c1	25.1µM*	-22.0%
CCC(C)CC(C)CC(C)C(=O)/C=C(/O)C(C)CC(C)C/C=C/C(C)C(O)C(C)C(O)CC1CCC(C)(C)O1 (centres undefined)	?	-20.8%
SMILES	MARV entry inh	LASV entry inh
CC(Cc1cccc(C(F)(F)F)c1)NCCCc1ccccc1 (centres undefined)	14.1µM*	31.6µM*
Cn1nnnc1SCC1=C(C(=O)O)N2C(=O)C(NC(=O)C(O)c3ccccc3)C2SC1 (centres undefined)	3.0%	8.3%
O=S1(=O)CC(N2CCC(c3ccccc3)CC2)CN1Cc1ccc(F)cc1 (centres undefined)	-21.8%	?
COc1cccc([C@@H]2Oc3ccc(OC)cc3C(=O)[C@H]2OC(=O)NS(=O)(=O)c2ccc(F)cc2)c1	35.1%	-4.2%
CC1CC(OC(=O)C(O)c2ccccc2)CC(C)(C)N1C (centres undefined)	1.1%[17.8 µM]	0.6%[17.8 µM]
O=c1[nH]c2cc(C(F)(F)F)ccc2n1-c1cc(C(F)(F)F)ccc1O	0.7%	-22.4%
CC(C)=CC1C(C(=O)OCN2C(=O)C3=C(CCCC3)C2=O)C1(C)C (centres undefined)	-2.5%	-18.5%
C[C@H]1CN(Cc2ccccc2)C(=O)[C@H]1CC(=O)Nc1ccccc1	6.3%	29.6%
Cc1ccc(F)cc1S(=O)(=O)NCc1nc(N2CCCC2)c2cccc(C)c2n1	12.6µM*	-9.8%
COc1ccc(CNc2nc(-c3ccoc3)nc3ccccc23)c(OC)c1	-24.8%	-9.1%
C=C1CCC(O)C/C1=C\C=C1/CCCC2(C)C1CCC2C(C)/C=C/C(C)C(C)C (centres undefined)	26.6%	-29.2%
CCCCCc1cc(O)c2c(c1)OC(C)(C)[C@@H]1CCC(C)=C[C@@H]21	-23.0%	35.5µM*
CC[C@@H]1CN2CCc3cc(OC)c(OC)cc3[C@@H]2C[C@@H]1C[C@H]1NCCc2cc(OC)c(OC)cc21	?	5.62e-05µM*
O=C(OC1C[C@H]2CC[C@@H](C1)[N+]21CCCC1)C(O)(c1ccccc1)c1ccccc1 (some centres undefined)	17.7%	-6.3%
CN[C@@H]1[C@H](O[C@H]2[C@H](O[C@H]3[C@H](O)[C@@H](O)[C@H](N=C(N)N)[C@@H](O)[C@@H]3N=C(N)N)O[C@@H](C)[C@]2(O)C=O)O[C@@H](CO)[C@H](O)[C@H]1O	23.3%	-7.4%
CCCCC[C@H](O)C/C=C1/C(=O)C=C[C@@H]1C/C=C\CCCC(=O)O	12.0%	?
CC#CCOC(=O)c1c(C)nc2sc3c(c2c1N)CC[C@@H](O)C3	10.5%	-26.3%
NC1C=CC=C(C(=O)O)C1 (centres undefined)	-3.3%	-3.1%
CCn1c(-c2nonc2N)nc2c(C#CC(C)(C)O)nc(OCC(N)c3ccccc3)cc21 (centres undefined)	3.15µM*	.
COc1cccc(OC)c1-c1cc(C(=O)NC2(C(=O)O)C3CC4CC(C3)CC2C4)nn1-c1ccc(C(=O)N(C)CCCN(C)C)cc1C(C)C (centres undefined)	-22.3%	0.5%
Cn1cnc2c(NCc3ccccc3)nc(NCCO)nc21	2.5%	-1.5%
CC[C@@H](C)[C@H](NS(=O)(=O)c1cccc2ccccc12)C(=O)N[C@H](C=O)Cc1c[nH]c2ccccc12	3.55µM*	?
Clc1ccc(C[n+]2cc(-c3ccccc3)n3c2CCCCC3)c(Cl)c1	8.91µM*	?
Clc1ccc2nc(-c3ccccc3)[nH]c2c1	16.6%	8.4%
